Screening results (PubChem)
Pemphigus Ab inh: inhibitors of pemphigus antibody binding to DSG3, primary screen, biochemical, bead-based, flow cytometry, scFv-GFP; Desmoglein-3 (Homo sapiens), P32926; DSG3-coupled beads, scFv-anti-DSG3-GFP binding; active compounds read low; binding (percent of control), % at 10 µM; 310,000 tested, 0.48% active; AID 588358, 2011;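 active means binding more than 3 SD below its plate's average and above zero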;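 further: hits lower antibody fragment binding to DSG3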
proKLK7 act: proKLK7 zymogen activators, primary screen, biochemical, fluorescence intensity | Kallikrein-7 (Homo sapiens), P49862 | purified proKLK7, EDANS-DABCYL substrate fluorescence; 100% is mature enzyme control, 0% vehicle | activation, % at 7 µM | 370,000 tested, 0.9% active;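 active means activation above the mean of all tested compounds plus 3 SD, computed per campaign excluding outliers beyond control limits, cut at about 13% in these data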
ADAM17 inh: ADAM17 inhibitors, primary screen, biochemical, QFRET; Disintegrin and metalloproteinase domain-containing protein 17 (Homo sapiens), P78536; recombinant ADAM17, EDANS/DABCYL FRET peptide cleavage; inhibition, % at 6.95 µM; 370,000 tested, 0.83% active; AID 720648, 2013;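 active means inhibition above the mean of compounds lying between control limits plus 3 SD, set per campaign, cut at about 8.5% in these data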
Target sequence (P78536 215-824 limits assumed): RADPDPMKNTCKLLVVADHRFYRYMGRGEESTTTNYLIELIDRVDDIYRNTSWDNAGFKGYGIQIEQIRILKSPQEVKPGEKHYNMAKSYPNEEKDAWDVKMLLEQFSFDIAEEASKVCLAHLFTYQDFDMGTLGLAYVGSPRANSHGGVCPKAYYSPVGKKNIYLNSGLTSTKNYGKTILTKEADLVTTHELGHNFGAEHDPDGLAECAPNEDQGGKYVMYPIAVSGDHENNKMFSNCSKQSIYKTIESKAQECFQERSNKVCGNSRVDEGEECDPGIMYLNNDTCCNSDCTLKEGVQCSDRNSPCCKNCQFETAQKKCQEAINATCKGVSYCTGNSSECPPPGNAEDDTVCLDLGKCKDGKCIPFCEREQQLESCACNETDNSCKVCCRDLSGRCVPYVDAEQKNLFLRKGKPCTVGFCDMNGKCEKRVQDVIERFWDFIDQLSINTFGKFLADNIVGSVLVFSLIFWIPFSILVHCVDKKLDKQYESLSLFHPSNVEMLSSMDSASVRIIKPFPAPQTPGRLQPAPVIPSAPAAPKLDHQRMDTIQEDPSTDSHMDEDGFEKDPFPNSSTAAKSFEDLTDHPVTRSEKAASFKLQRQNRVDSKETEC
rCAG binder: binders of r(CAG) RNA repeats, primary screen, biochemical, fluorescence. inhibition, % at 3 µM. r(CAG) RNA repeat, TO-PRO-1 dye displacement fluorescence. AID 651821, 2012. 370,000 tested, 1.3% active;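 active means inhibition above the plate cutoff, the mean of all test compounds on that plate plus 3 SD, cut at about 35% in these data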;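 further: higher means more dye released from RNA so lower well fluorescence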
MPTP inh: mitochondrial permeability transition pore inhibitors, primary screen, biochemical, isolated mouse mitochondria, absorbance; 360,000 tested, 1.4% active; Ca2+ swelling absorbance, 30 min; AID 602449, 2012; inhibition, % at 10 µM;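 active means inhibition of 50% or more, scaled per plate between neutral and stimulator controls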
ADAM10 inh: human ADAM10 inhibitors, primary screen, biochemical, QFRET, HTS; recombinant ADAM10, EDANS/DABCYL FRET peptide cleavage, 3 h; inhibition, % at 7 µM; 370,000 tested, 0.62% active; AID 720582, 2013;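 active means inhibition above a per-campaign cutoff equal to the mean of compounds falling between control-based bounds plus 3 SD, cut at about 20% in these data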
ADAM10 confirm: human ADAM10 inhibitors, confirmation, biochemical, QFRET, triplicate | shares compounds with ADAM10 inh | ADAM10 QFRET peptide cleavage, EDANS fluorescence | inhibition, % at 6.95 µM | 2,100 tested, 1% active;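 active means inhibition above about 20% chosen separately for each screening run, limit read from the data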
ADAM17 counter: ADAM17 inhibitors, counter-screen for ADAM10 exosite inhibitor project, biochemical, QFRET, high throughput; shares compounds with ADAM10 inh; ADAM17 QFRET peptide cleavage, EDANS fluorescence; inhibition, % at 6.95 µM; 2,100 tested, 0.5% active; AID 743214, 2013;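 active means mean triplicate inhibition above the solvent-only control wells' mean plus 3 SD, cut at about 12% in these data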
Of the large screens only hits and unclear results are named; the others gave an inactive call (follow-up assays come after a bar, where shown). Sampled rows, rich in hits. Any-hit rate of the full collection: about 4.7%.

Cc1cc(C)cc(NC(=S)N2CCN(c3ncccn3)CC2)c1	ADAM10 inh 34.7 | ADAM10 confirm inactive | ADAM17 counter inactive
Cc1nc(SCc2nc3ccccc3[nH]2)c2oc3ccccc3c2n1	none
COc1ccc2c(c1)[C@@H](NC(=O)c1ccncc1)[C@H](C)[C@H]2c1ccccc1	none (no result: Pemphigus Ab inh, MPTP inh)
COc1cc(O)c2c(=O)c3c(O)ccc(O)c3oc2c1	ADAM10 inh 82.6 | ADAM10 confirm inactive | ADAM17 counter inactive
COc1ccccc1-n1cc(-c2ccc([N+](=O)[O-])cc2)[nH]c1=S	ADAM10 inh 27 (no result: Pemphigus Ab inh) | ADAM10 confirm inactive | ADAM17 counter inactive
COc1cccc(C(C)(O)c2nc(-c3ccc(C)c(C)c3)cs2)c1 (stereo not given)	ADAM10 inh 20.6 (no result: Pemphigus Ab inh) | ADAM10 confirm inactive | ADAM17 counter inactive
Cc1cc(N=O)no1	none (no result: Pemphigus Ab inh, MPTP inh)
COc1ccc(NC(=O)CSc2nc3c([nH]c4ccccc43)c(=O)n2C)cc1	ADAM10 inh 56.8 | ADAM10 confirm inactive | ADAM17 counter inactive
O=C(Nc1ccc(Br)cc1)c1cccc(S(=O)(=O)Nc2ccccn2)c1	none
CC(C)CN(Cc1c(O)ccc2c3c(c(=O)oc12)CCC3)CC(C)C	none
Cn1ncc2c(N3CCC(Cc4ccccc4)CC3)ncnc21	none
COC(=O)[C@]12C[C@H](CC(=O)N3CCOCC3)C(=O)N(Cc3ccc(Cl)cc3Cl)C1=C[C@H](C1CCCC1)O[C@@H]2C	none (no result: Pemphigus Ab inh, MPTP inh)
Cc1cccc(C)c1NC(=O)[C@H]1CC(=O)O[C@@H]1c1ccccc1	none (no result: Pemphigus Ab inh, MPTP inh)
O=C(N/N=C/c1ccccc1O)NC12CC3CC(CC(C3)C1)C2	Pemphigus Ab inh inconclusive
Nc1ccccc1C(=O)NNC1=C(C(=O)C(F)(F)F)CCC1	none
C[C@@H]1CN([C@H](C)CO)C(=O)c2c(c3ccccc3n2C)-c2ccccc2CO[C@H]1CN(C)Cc1ccccc1	none
O=C(NC(=S)NCc1ccccc1)c1cccc(Cl)c1	ADAM10 inh 20.5 | ADAM10 confirm inactive | ADAM17 counter inactive
Cc1ccc(NS(=O)(=O)c2ccc(NC(=O)C(C)Sc3ccc(Cl)cc3)cc2)c(C)c1 (stereo not given)	ADAM10 inh 27 | ADAM10 confirm inactive | ADAM17 counter inactive
Cc1cc(Cl)ccc1NC(=O)CN1CCC(C(O)(c2ccccc2)c2ccccc2)CC1	ADAM17 inh 8.7, ADAM10 inh 26 | ADAM10 confirm inactive | ADAM17 counter inactive
COc1cccc(-c2nc3nc(C)cc(C)n3c2NC2CCCC2)c1	none (no result: Pemphigus Ab inh)
O=C1N[C@@H](Cc2c[nH]c3ccccc23)COC(=O)[C@H](Cc2ccc(F)cc2)C/C=C\C[C@H]1CC(=O)N(CCO)Cc1ccccc1	ADAM10 inh 22 | ADAM10 confirm inactive | ADAM17 counter inactive
Cc1[nH]n(-c2ccc([N+](=O)[O-])cc2)c(=O)c1C=NCCN1CCN(C(=O)c2ccccc2)CC1	ADAM10 inh 21 (no result: Pemphigus Ab inh) | ADAM10 confirm inactive | ADAM17 counter inactive
CCCC/C(O)=C1\C(=O)CC(C)(C)CC1=Nc1ccc(OC)cc1	ADAM10 inh 41.5 | ADAM10 confirm inactive | ADAM17 counter inactive
CC(Oc1ccc(Br)cc1)C(=O)Nc1cc(Cl)ccc1N1CCN(C)CC1 (stereo not given)	ADAM10 inh 20 | ADAM10 confirm inactive | ADAM17 counter inactive
COC(=O)C[C@H](NC(=O)Cn1cnc2c(NCc3ccccc3)ncnc21)C(=O)OC	none
